This is an account of results in PubChem BioAssay AID540299 (ICCB-Longwood Screening Facility, Harvard Medical School, 2011).

As usually defined, the inhibition is the relative decrease from the control value, in per cent.

About 440 (0.44%) of roughly 100,000 compounds were called active. Rule as the data show it: active = inhibition above about 21% (passing the limit was not always enough); inactive = the rest. Many of the other results were omitted from the sample, so actives are more common in it than they were.

For the assay, the target named is 1,4-dihydroxy-2-naphthoyl-CoA synthase (Mycobacterium tuberculosis (strain ATCC 25618 / H37Rv)) (UniProt P9WNP5). Put plainly: M. tuberculosis MenB inhibitors, primary screen, biochemical, absorbance (AID 540299). The following applies: MenB enzyme assay, absorbance read-out; hits give high values; concentration not given here.
1,4-dihydroxy-2-naphthoyl-CoA synthase (Mycobacterium tuberculosis (strain ATCC 25618 / H37Rv)), sequence (P9WNP5 whole entry, looked up): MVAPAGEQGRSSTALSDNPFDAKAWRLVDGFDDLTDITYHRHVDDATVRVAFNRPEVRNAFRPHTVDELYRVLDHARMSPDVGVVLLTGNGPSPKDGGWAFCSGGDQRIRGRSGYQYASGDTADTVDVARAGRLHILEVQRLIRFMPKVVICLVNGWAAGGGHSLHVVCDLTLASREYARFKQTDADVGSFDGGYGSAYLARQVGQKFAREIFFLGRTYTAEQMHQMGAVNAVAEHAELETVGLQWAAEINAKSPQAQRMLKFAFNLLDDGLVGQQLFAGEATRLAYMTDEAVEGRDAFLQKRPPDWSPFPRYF
On to `CC(C)(C)c1ccc(OCc2nnc(SCC(N)=O)n2-c2ccccc2)cc1`, for which the inhibition is -20.4% (inactive).

With `COc1ccc(N2CCN(C(=S)C3CCCCC3)CC2)cc1`, the inhibition is 1.7% (inactive).

With `N#Cc1cc(Cl)c2c(c1)OCCO2`, the inhibition was -39.8% (inactive).

In the case of `Cc1cc(C(=O)N2CCCC2)on1`, the inhibition is -1.16% (inactive).

Take `O=C(O)c1ccc(NC(=O)C2CC2)cc1`: the inhibition was 0% (inactive).

For the molecule `c1cc(-c2nn[nH]n2)ccc1CN1CCCCC1`, the inhibition was -0.56% (inactive).

In the case of `COc1ccc(N(CCC#N)S(=O)(=O)c2ccc(Cl)cc2)cc1`, the inhibition is 34.8% (active).

Consider `CCN(CC)c1ccc2cc(C(N)=O)/c(=N\NC(=O)c3ccccc3)oc2c1`, for which the inhibition is -13.9% (inactive).

With `NCCN1C(=O)S/C(=C/c2cccs2)C1=O`, the inhibition is -14.2% (inactive).

`O=S(=O)(/C=C/c1ccccc1)N1CCN(CCc2ccncc2)CC1`: the inhibition is -2.97% (inactive).

With `Cn1c(=O)c(=O)n(C)c2cc(N3CCCCC3)c(NS(=O)(=O)c3ccc(Br)s3)cc21`, the inhibition is -15.3% (inactive).

As for `CCCC(=O)N1CCN(c2ccc(NC(=O)c3ccco3)cc2Cl)CC1`, the inhibition was 36.3% (active).

`CC(=O)N(Cc1cc2ccccc2[nH]c1=O)c1ccccc1`: the inhibition was -11.4% (inactive).

For the molecule `CC1CCCC(NC(=O)COC(=O)c2cccc(S(=O)(=O)N(C)C)c2)C1C` (stereo unspecified), the inhibition is -17.8% (inactive).

In the case of `COc1cccc(NC(=O)CC2CCCCC2)c1`, the inhibition was -13.2% (inactive).

Regarding `O=C(c1cccs1)N1CCCn2c(SCc3ccccc3Cl)nnc21`, the inhibition is -21.4% (inactive).

As for `CC1Sc2nnc(-c3ccc(OC(F)F)cc3)n2N=C1c1ccc(NS(C)(=O)=O)cc1` (stereo unspecified), the inhibition is -9.43% (inactive).

With `Cc1cccc(COC(=O)Nc2ccc(N3CCCCC3)cc2)c1`, the inhibition was -13.2% (inactive).

In the case of `O=C(CC(NCCc1ccc(Cl)cc1)C(=O)O)c1ccc(Br)cc1` (stereo unspecified), the inhibition is -5.44% (inactive).

On to `CC(Oc1ccccc1)c1nn2c(-c3cccnc3)nnc2s1` (stereo unspecified), for which the inhibition is -64.7% (inactive).

Consider `CC(NCCN1CCOCC1)C(=O)NC1CCCCC1` (stereo unspecified), for which the inhibition was 35.5% (active).

On to `COC(=O)c1ccc(NC(=O)C(C(C)C)N2C(=O)c3ccccc3C2=O)cc1` (stereo unspecified), for which the inhibition is 0.235% (inactive).

With `CC1(C)CC(=O)C2=C(C1)N=C1SCCC(=O)N1C2c1ccc(Br)cc1` (stereo unspecified), the inhibition is -1.14% (inactive).

Turning to `COCC(=O)N(CCc1ccccc1)Cc1cc2cccc(C)c2n2nnnc12`, the inhibition is 5.43% (inactive).

On to `C/C(=C\C(=O)c1ccccc1)Nc1cccc(O)c1`, for which the inhibition was -47% (inactive).

As for `COc1ccc(-c2noc(CC(=O)N(C(C)C)C3CCCCC3)n2)cc1`, the inhibition is -38.9% (inactive).

Consider `Cc1cc(NC(=O)COC(=O)C2CSC3(C)CCC(=O)N23)no1` (stereo unspecified), for which the inhibition is -17% (inactive).

`CN(Cn1nc(Nc2ccccc2F)sc1=S)C1CCCCC1`: the inhibition was 4.42% (inactive).

Turning to `Cn1c(=N)n(CC(=O)C23CC4CC(CC(C4)C2)C3)c2ccccc21`, the inhibition was -12% (inactive).

Turning to `O=C(c1ccco1)N1CCCCCCC1`, the inhibition is 1.17% (inactive).

Take `Cc1cccc(/N=c2\scc(-c3ccco3)n2-c2ccccc2)n1`: the inhibition is -26.2% (inactive).

In the case of `Clc1cccc(Nc2nnc(-c3ccc(Br)cc3)o2)c1`, the inhibition was 1.27% (inactive).

As for `CC(C)c1ccc(S(=O)(=O)N2CCN(S(=O)(=O)c3ccc(C(C)C)cc3)C(C)C2)cc1` (stereo unspecified), the inhibition is -17.6% (inactive).

Consider `CCc1ccc(-c2nnn(Cc3nn[nH]n3)n2)cc1`, for which the inhibition was 42.6% (active).

Consider `O=C(O)C1CC=CCC1C(=O)NCCc1ccccc1` (stereo unspecified), for which the inhibition was 36% (active).

As to `CCOC(=O)CN1CCC(n2nnc3cc(C(F)(F)F)ccc32)CC1`, the inhibition was 40.1% (active).

Regarding `CCOC(=O)c1[nH]cnc1C(=O)NC1CCCCC1`, the inhibition is -17.9% (inactive).

As to `N#CSc1ccc(N2CCCCC2)cc1`, the inhibition is -10.6% (inactive).

`CCN1C(=O)C(C(=O)NC(C)c2ccccc2)C2CC1(C)Oc1ccccc12` (stereo unspecified): the inhibition is 25.7% (inactive).

Take `N#CCSc1ccccc1NC(=O)CN1CCc2sccc2C1c1cccs1` (stereo unspecified): the inhibition is -20.8% (inactive).

With `CCN(CC)C(=O)N1CCc2cc(OC)c(OC)cc2C1c1cc2cc(C)ccc2n(C(=O)N(CC)CC)c1=O` (stereo unspecified), the inhibition was 4.68% (inactive).

`N#CC(C#N)=Cc1ccc(OC(=O)c2cccs2)cc1`: the inhibition is 0.71% (inactive).

Turning to `CC1CC(Nc2ncnc3c2cnn3C)CC(C)(C)C1` (stereo unspecified), the inhibition is -4.06% (inactive).

Turning to `COc1ccc(-c2noc(CNC3CCCCC3)n2)cc1`, the inhibition is -2.19% (inactive).

Turning to `CCC(/C=N/N1C(=O)c2ccccc2C1=O)CC`, the inhibition is 4.86% (inactive).

In the case of `CCN(CC)Cc1cc(C(=O)O)co1`, the inhibition is 31.6% (active).

In the case of `CCN1C(=O)C2(Sc3ccccc3C2=O)C(=O)N(CC)C1=S`, the inhibition is -6.71% (inactive).

As to `CCCCn1c(N)c(N2CCOCC2)c(=O)n(CC(=O)NCCc2ccccc2)c1=O`, the inhibition is 2.85% (inactive).

With `CC(=O)Oc1ccc(N(C(C)=O)S(=O)(=O)c2ccc(Cl)cc2)cc1`, the inhibition was -5.01% (inactive).

In the case of `CCCCC#Cc1cncc(C(=O)O)c1`, the inhibition is -22.8% (inactive).

As for `C/[N+]([O-])=C\c1ccc(-c2ccccc2)cc1`, the inhibition is -18.5% (inactive).

For the molecule `Cc1ccccc1NC(=O)COC(=O)c1ccccc1`, the inhibition was 4.34% (inactive).

Consider `COc1cc(S(=O)(=O)N2CCCCC2)ccc1N=Cc1c(C)[nH]n(-c2ccccc2)c1=O`, for which the inhibition is -6.35% (inactive).

As for `COC(=O)Cc1cnc(NC(=O)CSc2nc(C(C)C)cc(=O)[nH]2)s1`, the inhibition was -54% (inactive).

In the case of `O=C(c1nc(-c2ccc(Cl)cc2)n2c1CCCCC2)N1CCCCCC1`, the inhibition was -18.8% (inactive).

In the case of `CCO/C(C)=N\Oc1nc2nonc2nc1O/N=C(/C)OCC`, the inhibition is 28.8% (active).

In the case of `CCNC(=S)N1CCn2cccc2C1c1cccs1` (stereo unspecified), the inhibition is -29% (inactive).

Regarding `CC1C(=O)N2CCCc3cc(S(=O)(=O)NCc4ccc(F)cc4)cc1c32` (stereo unspecified), the inhibition was -7.22% (inactive).

As to `N#CSc1ccc(N)c(Br)c1`, the inhibition is 24.6% (active).

As to `CN1CCN(n2c(-c3ccc(Cl)cc3)csc2=Nc2ccccc2)CC1`, the inhibition is -4.88% (inactive).

For the molecule `C=CCn1c(=NC(C)=O)sc2cc(F)ccc21`, the inhibition is -10.2% (inactive).

On to `CCCN(CCC)C(=O)c1cc(-c2ccccc2)n[nH]1`, for which the inhibition is 2.47% (inactive).

On to `COc1cccc2c1C(=O)C1C(O)=C3C(=C(O)C1C2=O)C[C@@](O)(C(=O)CO)C[C@@H]3OC1CC(N)C(O)C(C)O1` (stereo partly specified), for which the inhibition is 4.12% (inactive).

`O=C(NCCc1ccccc1)Nc1ccccc1`: the inhibition is 8.56% (inactive).

`CC(=O)n1c2ccccc2c2nc(C)sc21`: the inhibition is -21.4% (inactive).

As to `CS(=O)(=O)Cc1ccccc1`, the inhibition is 28.2% (active).

For the molecule `COc1ccc(S(N)(=O)=O)cc1C(=O)OC1CCCCC1=O` (stereo unspecified), the inhibition was -12.8% (inactive).

In the case of `Cc1cc(C)n(CC(O)CNCc2ccco2)n1` (stereo unspecified), the inhibition is -21.2% (inactive).

Turning to `CNCC(O)CN1CCN(c2ccccc2OC)CC1` (stereo unspecified), the inhibition is -10.5% (inactive).

As for `O=C1C=C/C(=N\OC(=O)c2ccccc2)C2=C1C1C=CC2C1` (stereo unspecified), the inhibition is -24.3% (inactive).

On to `CCOC(=O)C1(Cc2ccc(O)cc2)NC(c2ccccc2F)C2C(=O)N(C)C(=O)C21` (stereo unspecified), for which the inhibition was -10.9% (inactive).

For the molecule `O=C(Cn1cc(C(F)(F)F)ccc1=O)Nc1ccc(S(=O)(=O)N2CCCC2)cc1`, the inhibition was 17% (inactive).

As to `COc1ccc(-c2nn(C)c3ccccc23)cc1`, the inhibition was 4.51% (inactive).

Take `O=C(O)C1CCCN(C(=O)c2cnn(-c3ccccc3)c2-n2cccc2)C1` (stereo unspecified): the inhibition is 1.1% (inactive).

In the case of `O=C(O)C1C2C=CC(O2)C1C(=O)NCCc1cccc(Cl)c1` (stereo unspecified), the inhibition was -14.4% (inactive).

Turning to `CCNc1nnc(-c2ccc(C)cc2)s1`, the inhibition was -8.94% (inactive).

With `COc1cccc(-n2c(=S)sc3c(=O)n4[nH]c(=O)c5ccccc5c4nc32)c1`, the inhibition is -24.4% (inactive).

Consider `O=C1CC2NCCc3cccc1c32` (stereo unspecified), for which the inhibition is -9.34% (inactive).

As for `O=S(=O)(c1cccs1)N(c1ccccc1)C(F)F`, the inhibition is 9.14% (inactive).

With `COC(=O)c1ccccc1S(=O)(=O)N1CCC(C(=O)OCC(=O)Nc2ccccc2F)CC1`, the inhibition is -9.07% (inactive).

Take `O=C1NC(c2cccc(F)c2)=N/C1=C/c1cc2c(cc1Cl)OCO2`: the inhibition is -89% (inactive).

Take `COc1cc(CNC(=O)c2ccc(N(C)C)cc2)cc(OC)c1OC`: the inhibition was -9.81% (inactive).

For the molecule `CC(C)(C)CNC(=S)NN`, the inhibition is -27.8% (inactive).

For the molecule `Oc1ccc(-n2cccc2)cc1`, the inhibition was -10.9% (inactive).

Consider `CCc1cc(CC)c(CO)c(CC)c1/C=N/O`, for which the inhibition is -27% (inactive).

For `C=COc1ccc(N)cc1`, the inhibition was -24.2% (inactive).

Regarding `CCOC(=O)CCSc1ccccn1`, the inhibition is -3.2% (inactive).

Take `CC1CN(C(=O)COC(=O)c2c(F)cccc2F)CC(C)O1` (stereo unspecified): the inhibition is -14.9% (inactive).

Turning to `COc1ccc(CNCC(O)c2nnn(C)n2)cc1OC` (stereo unspecified), the inhibition was -32.7% (inactive).

`Cc1cc(C)nc(N2CCCC(C)C2)n1` (stereo unspecified): the inhibition is -26.5% (inactive).

As to `CCN(c1ccccc1)S(=O)(=O)c1cccc(C(=O)O)c1`, the inhibition is -9.9% (inactive).

On to `CCOc1ccc(CN(C)C(C)c2nnc(-c3ccc(C)cc3)o2)cc1` (stereo unspecified), for which the inhibition was -8.7% (inactive).

Consider `O=C(On1c(-c2ccccc2)nc2ccccc2c1=O)c1cccc(C(F)(F)F)c1`, for which the inhibition was 11.4% (inactive).

As to `O=C1Nc2ccccc2S/C1=C\C(=O)N1CCc2ccccc2C1`, the inhibition was -6.55% (inactive).

With `O=C(O)CSc1ccc2nnc(-c3ccc(F)cc3)n2n1`, the inhibition was -23.7% (inactive).

`Cc1nc2ccc(NC(=O)CC(C)(C)C)cc2s1`: the inhibition is -7.18% (inactive).

For `CCO/C=N/c1c(C(=O)OCC)c2nc3ccccc3nc2n1Cc1ccccc1`, the inhibition is -29.7% (inactive).

Take `Cc1nnc(NC(=O)CSc2nnc(CNC(=O)c3ccccc3F)n2C)s1`: the inhibition is 27.8% (inactive).

As to `N#CC1=C(N)/C(=C\c2ccc(Cl)c(Cl)c2)SC1=N`, the inhibition was -31% (inactive).

In the case of `O=S1(=O)CCC(S(=O)(=O)NC2CCCC2)C1` (stereo unspecified), the inhibition is -11% (inactive).

Regarding `CC1CCCCN1C(=O)c1ccc2ccccc2n1` (stereo unspecified), the inhibition was -16.5% (inactive).

Turning to `CCc1ccc2[nH]c(=O)c(CN(Cc3ccco3)C(=O)c3ccccc3)cc2c1`, the inhibition is -39% (inactive).

`Cc1noc2nc(C(F)(F)F)cc(C(F)(F)F)c12`: the inhibition was -1.29% (inactive).

Regarding `COc1ccc(-c2noc(N3CCN(c4ccc(OC)cc4)CC3)n2)cc1`, the inhibition was 1.43% (inactive).

In the case of `N#Cc1nc(NC(=O)c2cc(-c3cccs3)nc3ccccc23)[nH]c1C#N`, the inhibition was -0.59% (inactive).

With `CCOC(=O)c1ccc(NC(=O)C(CC)Sc2nnc(C)n3c2cc2occc23)cc1` (stereo unspecified), the inhibition was -38.3% (inactive).
